Reference: PubChem BioAssay (EPA / NIEHS)
“And” between values parts separate entries of the source, which are not always exact repeats. Equal values may be shown once. Some structures have more than one record in an assay (separate samples or runs), and their calls can disagree. The source made the active and inactive calls. The calls were made as follows: active = hit-call score of the fitted dose curve at least 0.9, where 1 is the maximum; inactive = score below 0.9.

What was measured:
[1] = biological target: Transcription factor E2F1 (Homo sapiens) (UniProt Q01094); assay: ATG_E2F_CIS: Attagene CIS-FACTORIAL HepG2 Assay for human E2F Transcription Factor 1 (AID 2282935); conditions: HepG2 Attagene cis-reporter, E2F reporter RNA transcripts; actives raise or lower the signal
Chain of Transcription factor E2F1 (Homo sapiens) (Q01094 whole entry, looked up): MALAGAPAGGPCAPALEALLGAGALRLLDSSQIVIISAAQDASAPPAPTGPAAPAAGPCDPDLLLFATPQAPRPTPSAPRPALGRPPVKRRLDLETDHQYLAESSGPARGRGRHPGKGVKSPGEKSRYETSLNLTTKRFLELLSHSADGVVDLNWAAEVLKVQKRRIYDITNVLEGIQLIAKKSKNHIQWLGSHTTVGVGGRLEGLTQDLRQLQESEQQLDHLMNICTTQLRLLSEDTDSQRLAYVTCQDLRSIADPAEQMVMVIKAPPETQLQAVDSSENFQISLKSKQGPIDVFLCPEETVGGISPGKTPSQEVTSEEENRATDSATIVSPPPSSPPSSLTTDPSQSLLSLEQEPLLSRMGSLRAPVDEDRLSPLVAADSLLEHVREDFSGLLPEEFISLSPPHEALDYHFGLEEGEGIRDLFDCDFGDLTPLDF
Outline: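 In this cis-factorial format, endogenous factor activity drives transfected reporters in HepG2; transcripts collected at 24 h are quantified by fluorescence after RT-PCR and capillary separation.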

[2] = ATG_E_Box_CIS: Attagene CIS-FACTORIAL HepG2 Assay for human Enhancer Box (E-box) (AID 2282936); conditions: HepG2 E-box cis-reporter transcription, actives raise or lower the signal
Outline: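 Measured 24 h post-dosing in HepG2 cells transfected with multiple cis-regulated reporter units, signal being reporter mRNA induction detected by fluorescent RT-PCR with capillary electrophoresis; gain or loss fitted against DMSO.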

[3] = ATG_M_61_CIS: Attagene CIS-FACTORIAL HepG2 Assay for M61 Transcription Factor (Internal Marker) (AID 2282937); conditions: HepG2 Attagene CIS-FACTORIAL M61 internal marker reporter; actives raise or lower the signal
Outline: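 Using transiently transfected HepG2 liver cells, reporter transcript levels were assessed 24 h post-dosing by RT-PCR and capillary electrophoresis. Changes in either direction were fitted relative to DMSO controls.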

[4] = ATG_EGR_CIS: Attagene CIS-FACTORIAL HepG2 Assay for human Early Growth Response 1 (EGR1) (AID 2282938); conditions: HepG2 Attagene CIS-FACTORIAL EGR reporter mRNA; actives raise or lower the signal
Outline: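 Fluorescent capillary-electrophoresis signal of reporter cDNA fragments serves as read-out. HepG2 cells bear transiently transfected cis-promoter reporter units and are exposed 24 h; gain- or loss-of-signal is fitted against DMSO.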

[5] = ATG_M_19_CIS: Attagene CIS-FACTORIAL HepG2 Assay for M19 Transcription Factor (Internal Marker) (AID 2282939); conditions: HepG2 Attagene CIS-FACTORIAL M19 internal marker reporter; actives raise or lower the signal
Outline: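 Following a 24 h exposure, RNA from transfected HepG2 cells was reverse-transcribed, PCR-amplified with reporter-specific primers, end-labelled with 6-FAM and HpaI-digested before capillary separation. Values represent gain or loss versus DMSO.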

[6] = ATG_ERE_CIS: Attagene CIS-FACTORIAL HepG2 Assay for Estrogen Response Element (ERE) (AID 2282940); conditions: HepG2 ERE cis-reporter, Attagene RNA transcript; actives raise or lower the signal
Outline: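 HepG2, transient cis-reporter units, 24 h exposure. RNA isolated, oligo(dT) RT, reporter-specific PCR, FAM extension, HpaI cut, CE detection. Gain/loss-of-signal vs DMSO.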

[7] = biological target: Hepatocyte nuclear factor 3-beta (Homo sapiens) (UniProt Q9Y261); assay: ATG_FoxA2_CIS: Attagene CIS-FACTORIAL HepG2 Assay for human Forkhead box A2 (FOXA2) (AID 2282942); conditions: HepG2 cis-reporter transcription factor activity, 24 h; actives raise or lower the signal
Chain of Hepatocyte nuclear factor 3-beta (Homo sapiens) (Q9Y261 whole entry, looked up, the tested form may be a part): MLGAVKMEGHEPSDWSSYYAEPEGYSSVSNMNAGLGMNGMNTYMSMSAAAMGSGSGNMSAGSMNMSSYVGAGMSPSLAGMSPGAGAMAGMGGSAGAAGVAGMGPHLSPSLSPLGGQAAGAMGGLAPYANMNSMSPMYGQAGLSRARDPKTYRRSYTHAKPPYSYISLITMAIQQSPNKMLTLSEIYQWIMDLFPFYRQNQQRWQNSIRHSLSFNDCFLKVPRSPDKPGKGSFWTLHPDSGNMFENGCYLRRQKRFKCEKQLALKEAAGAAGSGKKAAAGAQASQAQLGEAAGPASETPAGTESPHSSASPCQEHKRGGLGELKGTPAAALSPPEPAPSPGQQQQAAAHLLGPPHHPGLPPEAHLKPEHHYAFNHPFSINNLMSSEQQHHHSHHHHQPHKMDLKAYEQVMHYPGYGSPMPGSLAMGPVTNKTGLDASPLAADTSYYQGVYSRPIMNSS
Outline: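 Fluorescence signal of reporter cDNA fragments, separated by capillary electrophoresis, reflects endogenous transcription factor activity in transfected HepG2 after 24 h. Both increases and decreases fitted against DMSO.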

[8] = ATG_FoxO_CIS: Attagene CIS-FACTORIAL HepG2 Assay for human Forkhead box O (FoxO) (AID 2282943); conditions: HepG2 Attagene cis-reporter, FoxO element, mRNA; actives raise or lower the signal
Outline: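 24 h chemical exposure, HepG2 with transient cis-MRTU transfection. RNA extraction, oligo(dT) RT, reporter-specific PCR, primer-extension labelling, HpaI digestion, CE fragment analysis; bidirectional fit, DMSO baseline.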

[9] = ATG_GATA_CIS: Attagene CIS-FACTORIAL HepG2 Assay for human GATA Binding Protein (AID 2282944); conditions: HepG2 GATA cis-element reporter, Attagene multiplex mRNA; actives raise or lower the signal
Outline: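 DMSO serves as negative control and baseline for bidirectional fitting of reporter mRNA changes. HepG2 cells bearing transiently transfected cis-promoter reporters were exposed 24 h; transcripts detected via RT-PCR and capillary electrophoresis.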

[10] = ATG_GLI_CIS: Attagene CIS-FACTORIAL HepG2 Assay for human Zinc Finger Protein GLI1 (AID 2282945); conditions: HepG2, Attagene cis-factorial reporter mRNA, GLI element; actives raise or lower the signal
Outline: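 HepG2 cells transiently transfected with cis-promoter multiplexed reporter units report endogenous transcription factor activity. After 24 h chemical exposure, reporter mRNA was quantified by RT-PCR, 6-FAM labelling, HpaI digestion and capillary electrophoresis, with bidirectional fitting against DMSO.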

[11] = biological target: Bile acid receptor (Homo sapiens) (UniProt Q96RI1); assay: ATG_IR1_CIS: Attagene CIS-FACTORIAL HepG2 Assay for human Nuclear Receptor Subfamily 1 Group H Member 4 (NR1H4), IR1 submotif (AID 2282946); conditions: IR1 reporter transcription, actives raise or lower the signal
Chain of Bile acid receptor (Homo sapiens) (Q96RI1 whole entry, looked up): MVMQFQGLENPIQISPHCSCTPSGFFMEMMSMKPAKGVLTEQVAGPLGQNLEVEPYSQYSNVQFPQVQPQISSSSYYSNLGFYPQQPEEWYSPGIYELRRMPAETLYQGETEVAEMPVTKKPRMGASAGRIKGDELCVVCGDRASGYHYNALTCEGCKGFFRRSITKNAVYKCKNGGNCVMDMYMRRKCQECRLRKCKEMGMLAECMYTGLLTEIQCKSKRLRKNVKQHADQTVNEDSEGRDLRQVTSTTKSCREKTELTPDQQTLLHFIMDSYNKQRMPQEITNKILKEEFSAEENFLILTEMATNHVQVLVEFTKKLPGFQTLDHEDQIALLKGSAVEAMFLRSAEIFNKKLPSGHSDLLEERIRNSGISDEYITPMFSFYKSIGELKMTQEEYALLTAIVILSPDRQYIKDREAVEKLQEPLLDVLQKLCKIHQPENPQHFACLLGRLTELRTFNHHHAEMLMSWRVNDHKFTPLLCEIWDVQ
Outline: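 Readout: reporter transcript levels by RT-PCR with fluorescent capillary electrophoresis, from HepG2 cells transiently transfected with multiplexed cis-regulated reporters and dosed 24 h. Gain- or loss-of-signal fitted versus DMSO negative control.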

[12] = ATG_GRE_CIS: Attagene CIS-FACTORIAL HepG2 Assay for human Glucocorticoid Response Elements (GRE) (AID 2282947); conditions: HepG2 GRE cis-reporter, Attagene multiplex mRNA; actives raise or lower the signal
Outline: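 HepG2, transient cis-reporter transfection, 24 h. Reporter mRNA: RT-PCR then CE, fluorescence. Fit both directions vs DMSO.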

[13] = ATG_ISRE_CIS: Attagene CIS-FACTORIAL HepG2 Assay for human Interferon Regulatory Factor 1 (IRF1) binding to an Interferon-Stimulated Response Element (ISRE) (AID 2282948); conditions: HepG2 ISRE cis-reporter (Attagene), mRNA transcription readout; actives raise or lower the signal
Outline: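 Uses HepG2 liver cells transfected with cis-regulated reporters and measures mRNA 24 h post-dosing through RT-PCR, primer-extension labelling and capillary electrophoresis, with DMSO as negative control.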

[14] = ATG_M_32_CIS: Attagene CIS-FACTORIAL HepG2 Assay for M32 Transcription Factor (Internal Marker) (AID 2282949); conditions: HepG2 Attagene cis-factorial M32 reporter, mRNA; actives raise or lower the signal;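 also: background control marker of the multiplexed CIS panel rather than a real target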
Outline: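 Using DMSO as baseline, bidirectional curve fits were applied to reporter mRNA signals. These came from transiently transfected HepG2 cells exposed for 24 h, with RNA analysed by RT-PCR, FAM primer extension, HpaI digestion and CE.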

[15] = ATG_M_06_CIS: Attagene CIS-FACTORIAL HepG2 Assay for M06 Transcription Factor (Internal Marker) (AID 2282950); conditions: HepG2 Attagene CIS-FACTORIAL M06 internal marker reporter; actives raise or lower the signal
Outline: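 Fluorescence-labelled RT-PCR products from cis-promoter reporter units, cut with HpaI and resolved by capillary electrophoresis, give the signal. Cells are human HepG2, dosed for 24 h. Serves as background control, fitted relative to DMSO.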

[16] = biological target: Hepatocyte nuclear factor 6 (Homo sapiens) (UniProt Q9UBC0); assay: ATG_HNF6_CIS: Attagene CIS-FACTORIAL HepG2 Assay for human Hepatocyte Nuclear Factor 6 (HNF6) (AID 2282952); conditions: HepG2 Attagene cis-factorial HNF6 reporter transcription; actives raise or lower the signal
Chain of Hepatocyte nuclear factor 6 (Homo sapiens) (Q9UBC0 whole entry, looked up, the tested form may be a part): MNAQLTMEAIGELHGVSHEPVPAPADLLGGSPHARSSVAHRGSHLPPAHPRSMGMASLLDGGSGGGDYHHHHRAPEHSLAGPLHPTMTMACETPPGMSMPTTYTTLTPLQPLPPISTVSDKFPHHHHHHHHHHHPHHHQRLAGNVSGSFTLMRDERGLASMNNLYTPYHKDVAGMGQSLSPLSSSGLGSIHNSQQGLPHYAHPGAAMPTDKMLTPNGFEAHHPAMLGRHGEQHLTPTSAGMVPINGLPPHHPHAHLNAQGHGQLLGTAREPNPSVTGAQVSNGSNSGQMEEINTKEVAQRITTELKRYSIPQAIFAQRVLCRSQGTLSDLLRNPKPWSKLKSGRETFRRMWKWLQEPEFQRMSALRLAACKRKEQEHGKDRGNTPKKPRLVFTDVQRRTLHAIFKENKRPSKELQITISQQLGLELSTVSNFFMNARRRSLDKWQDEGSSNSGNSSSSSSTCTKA
Outline: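 Using cis-element reporters in HepG2 liver cells, the assay tracks endogenous factor-driven transcription 24 h post-dosing. Signal comes from 6-FAM-labelled, HpaI-digested RT-PCR fragments, with gain or loss scored against DMSO.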

[17] = biological target: Heat shock factor protein 1 (Homo sapiens) (UniProt Q00613); assay: ATG_HSE_CIS: Attagene CIS-FACTORIAL HepG2 Assay for human Heat Shock Transcription Factor 1 (HSE) (AID 2282953); conditions: HepG2 HSE cis-reporter, Attagene RNA transcription; actives raise or lower the signal
Chain of Heat shock factor protein 1 (Homo sapiens) (Q00613 whole entry, looked up): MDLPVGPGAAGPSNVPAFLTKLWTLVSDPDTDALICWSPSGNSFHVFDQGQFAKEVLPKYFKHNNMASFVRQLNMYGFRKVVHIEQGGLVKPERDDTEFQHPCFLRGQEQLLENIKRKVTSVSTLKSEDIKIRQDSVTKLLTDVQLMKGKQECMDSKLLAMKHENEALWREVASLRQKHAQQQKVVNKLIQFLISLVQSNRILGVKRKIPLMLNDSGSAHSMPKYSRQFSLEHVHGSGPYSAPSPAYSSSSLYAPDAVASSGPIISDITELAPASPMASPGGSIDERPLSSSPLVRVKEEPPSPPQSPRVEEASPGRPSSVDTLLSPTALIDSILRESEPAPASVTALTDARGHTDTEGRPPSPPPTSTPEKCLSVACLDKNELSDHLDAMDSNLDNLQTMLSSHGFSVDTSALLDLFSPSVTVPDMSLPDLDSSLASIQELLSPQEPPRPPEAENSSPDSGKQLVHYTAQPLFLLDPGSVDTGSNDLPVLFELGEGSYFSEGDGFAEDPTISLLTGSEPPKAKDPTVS
Outline: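 After a 24 h incubation with test chemical, transfected HepG2 cells were harvested for RNA; reporter transcripts were measured by RT-PCR and capillary electrophoresis. Values reflect gain or loss of signal relative to DMSO.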

[18] = ATG_MRE_CIS: Attagene CIS-FACTORIAL HepG2 Assay for human Metal Responsive Element (MRE) (AID 2282954); conditions: HepG2 MRE cis-reporter transcription, Attagene multiplex; actives raise or lower the signal
Outline: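 Readout: capillary electrophoresis of 6-FAM-labelled, HpaI-digested RT-PCR reporter products. System: HepG2 cells carrying transient multiplexed cis reporters, dosed 24 h. Analysis: bidirectional fit, DMSO baseline.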

[19] = ATG_Ets_CIS: Attagene CIS-FACTORIAL HepG2 Assay for human Erythroblast Transformation Specific (ETS) (AID 2282941); conditions: HepG2 ETS cis-reporter transcription, actives raise or lower the signal
Outline: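 Bidirectional fit versus DMSO of reporter mRNA signal, detected by RT-PCR and capillary electrophoresis in HepG2 cells transiently transfected with cis-element reporters and dosed 24 h.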

[20] = biological target: Hypoxia-inducible factor 1-alpha (Homo sapiens) (UniProt Q16665); assay: ATG_HIF1a_CIS: Attagene CIS-FACTORIAL HepG2 Assay for human Hypoxia Inducible Factor 1 (HIF1A) (AID 2282951); conditions: HepG2 Attagene cis-factorial HIF1a reporter transcription; actives raise or lower the signal
Chain of Hypoxia-inducible factor 1-alpha (Homo sapiens) (Q16665 whole entry, looked up): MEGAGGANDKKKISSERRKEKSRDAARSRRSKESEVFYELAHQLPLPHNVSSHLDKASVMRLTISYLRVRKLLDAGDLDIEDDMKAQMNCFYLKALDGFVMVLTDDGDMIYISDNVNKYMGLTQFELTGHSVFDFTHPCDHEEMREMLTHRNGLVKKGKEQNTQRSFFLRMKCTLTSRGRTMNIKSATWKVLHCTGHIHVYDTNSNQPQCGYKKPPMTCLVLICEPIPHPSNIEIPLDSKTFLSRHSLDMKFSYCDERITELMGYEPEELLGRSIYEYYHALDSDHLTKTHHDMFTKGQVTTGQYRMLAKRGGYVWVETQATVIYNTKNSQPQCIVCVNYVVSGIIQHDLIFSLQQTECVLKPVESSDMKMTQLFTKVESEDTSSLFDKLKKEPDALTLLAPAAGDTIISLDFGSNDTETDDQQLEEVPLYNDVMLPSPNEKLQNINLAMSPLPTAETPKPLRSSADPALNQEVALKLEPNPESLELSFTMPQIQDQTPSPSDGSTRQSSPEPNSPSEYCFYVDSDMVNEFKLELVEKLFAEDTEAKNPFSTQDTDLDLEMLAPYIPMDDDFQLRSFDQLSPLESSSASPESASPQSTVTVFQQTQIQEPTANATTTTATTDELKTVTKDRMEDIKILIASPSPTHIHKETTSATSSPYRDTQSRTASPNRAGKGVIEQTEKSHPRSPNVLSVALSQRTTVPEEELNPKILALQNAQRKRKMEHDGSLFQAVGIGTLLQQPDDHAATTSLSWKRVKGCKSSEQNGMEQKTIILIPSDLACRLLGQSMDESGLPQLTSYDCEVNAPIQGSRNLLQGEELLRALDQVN
Outline: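 Endogenous-TF cis reporter readout, human HepG2 cells, 24 h incubation; mRNA detected via RT-PCR and capillary electrophoresis fluorescence; DMSO-normalised bidirectional fitting.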

Measured: AC50

Cc1cc(C)nc(NC(=O)NS(=O)(=O)c2ccccc2C(=O)OC2COC2)n1
active: [4] 79 µM | [6] 71 µM | [17] 76.2 µM | [18] 80.5 µM
not listed: [19] | [20]
inactive: all other assays above

ClC1C(Cl)C(Cl)C(Cl)C(Cl)C1Cl (centres undefined)
active: [2] 100 µM and 69.6 µM | [13] 161 µM and 58.2 µM | [18] 17.1 µM and 100 µM and 33.7 µM
inactive: [1] | [2] | [3] | [4] | [5] | [7] | [8] | [9] | [10] | [11] | [13] | [14] | [15] | [16] | [17] | [18]

CC1(c2ccc(Oc3ccccc3)cc2)OC(=O)N(Nc2ccccc2)C1=O (centres undefined)
not listed: [20]
inactive: all other assays above

CCc1ccc(C(=O)NN(C(=O)c2cc(C)cc(C)c2)C(C)(C)C)cc1
active: [4] 16.5 µM | [18] 18.2 µM
not listed: [19]
inactive: all other assays above

O=C1c2ccccc2C(=O)N1SC(Cl)(Cl)Cl
not listed: [12] | [20]
inactive: all other assays above

CCOc1nc(NC)nc(NC(=O)NS(=O)(=O)c2ccccc2C(=O)OC)n1
not listed: [20]
inactive: all other assays above

CCC(C)Nc1c([N+](=O)[O-])cc(C(C)(C)C)cc1[N+](=O)[O-] (centres undefined)
active: [6] 5.96 µM | [18] 31.6 µM
not listed: [11] | [17] | [20]
inactive: all other assays above
